# From PubChem BioAssay (NCI)
# This is part of a sample that, as a whole, favours compounds with a hit. Of some 83,000 tested, about 20% had one in any assay.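 Single-dose data. Exposure time 48 hours. Values below 10 considered active.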 A number with no mark means an inactive call. Calls of active or inactive are those of the source.
# Experiments:
# Test in all cases: NCI-60 one-dose screen, 48 h (100 = growth as untreated, 0 = no growth, -100 = all killed)
# Conditions in all cases: 10 µM unless noted
# [1] = test system: BT-549 breast
# [2] = test system: MDA-MB-435 melanoma
# [3] = test system: SW-620 colon
# [4] = test system: MCF7 breast
# [5] = test system: HCT-116 colon
# [6] = test system: HCC-2998 colon
# [7] = test system: KM12 colon
SMILES,growth [1],growth [2],growth [3],growth [4],growth [5],growth [6],growth [7]
CCNCCNc1cc(C2CCCC2)c(C#N)c2nc3ccccc3n12,9.57% (active),11.2%,8.01% (active),29.6%,1.61% (active),32.7%,35%
C[C@H]1[C@H]2C3=CC[C@@H]4[C@@]5(C)C/C(=C/c6ccncc6)C(=O)C(C)(C)[C@@H]5CC[C@@]4(C)[C@]3(C)CC[C@@]2(C(=O)N2CCN(C)CC2)CC[C@@H]1C,89.3%,81.9%,83.1%,58.5%,55.4%,82.9%,67.5%
C=C1c2c(C)nn(-c3ccc(O)cc3)c2N(C)C23C[C@@H]1C1(C)c4c(C)nn(-c5ccc(O)cc5)c4N(C)C(C)(C[C@H]12)C3 (stereo not given in full),28.6%,18.7%,31.2%,5.99% (active),8.9% (active),44.9%,21.2%
C=C(C)[C@@H]1CC[C@]2(CN)CC[C@]3(C)[C@H](CC[C@@H]4[C@@]5(C)CCC(N)[C@@](C)(CO)[C@@H]5CC[C@]43C)[C@@H]12 (stereo not given in full),80.4%,-86.7% (active),-76.5% (active),-72.2% (active),-85.5% (active),-53.6% (active),-72.1% (active)
C=C1C(=O)O[C@H]2[C@H]1CC/C(COC(=O)/C=C\C(=O)NCc1ccc(Cn3c(=O)sn(CCCC)c3=O)cc1)=C\CC[C@@]1(C)O[C@@H]21,-73.3% (active),-73.9% (active),-45.5% (active),-43% (active),-77.5% (active),-80.3% (active),-59.7% (active)
CC1(C)C(=O)/C(=C\c2cccnc2)C[C@]2(C)[C@H]3CC=C4[C@@H]5C[C@@](C)(C(=O)O)CC[C@]5(C)CC[C@@]4(C)[C@]3(C)CC[C@@H]12,96.6%,103%,107%,87.7%,91.9%,108%,99.2%
O=C(NCc1cccnc1)c1cc(-c2csc3c(=O)cc(N4CCOCC4)oc23)cc2c1OCCO2,54.3%,32.9%,46.9%,8.29% (active),45.2%,41.8%,48.9%
CS(=O)(=O)c1ccc(-c2nc3cc(Cl)ccc3n2CC(=O)N/N=C/c2ccc(Cl)cc2)cc1,41.8%,73.7%,75%,37.4%,42.1%,73.5%,41%
C=C(C)[C@@H]1CC[C@]2(CO)CC[C@]3(C)[C@H](CC[C@@H]4[C@@]5(C)C=C(C#N)C(=O)C(C)(C)[C@@H]5CC[C@]43C)[C@@H]12,29.3%,17.8%,5.54% (active),1.77% (active),10.5%,8.97% (active),6.43% (active)
N=C(N)c1ccc(-c2ccc(-c3ccc(Cl)c(Cl)c3)o2)cc1,90%,-42.1% (active),-73.6% (active),-68.9% (active),-83% (active),-75.7% (active),-84.2% (active)
CC(C)n1nc(C#Cc2cccc(O)c2)c2c(N)ncnc21,-65.4% (active),-25.8% (active),0.77% (active),0.624% (active),-63.8% (active),-2.82% (active),-7.5% (active)
Cc1csc(NC(=O)c2sc3nc(-c4cccs4)ccc3c2N)n1,,108%,99.4%,71.3%,,114%,92.9%
COc1cc(NC(=O)c2cccc(-c3cc(=O)c4c(O)c(OC)c(OC)cc4o3)c2)cc(OC)c1OC,7% (active),65.4%,73.3%,49.4%,,66%,53.9%
Fc1ccc(Nc2nc3nonc3nc2Nc2ccc(F)cc2)cc1,,5.74% (active),9.46% (active),3.66% (active),,13.1%,3.91% (active)
CCOC(=O)C(O)C(O)(c1ccccc1)c1ccccc1 (stereo not given),103%,111%,109%,93.5%,,99.9%,101%
Cc1nc(C)c(-c2nn3c(-c4cccc(F)c4)nnc3s2)s1,,95.2%,96.8%,99.8%,,105%,99%
Cc1nn(-c2ccccc2)c2c1C(c1ccc([N+](=O)[O-])cc1)C(C#N)=C(N)O2 (stereo not given),123%,121%,119%,96.7%,95.8%,105%,109%
COc1ccc(OC)c(Nc2nc3nonc3nc2Nc2cccc(Br)c2)c1,,14.9%,11.7%,5.95% (active),10.9%,25%,7.96% (active)
C/C(Cc1ccc(Cl)cc1)=C(/c1ccc(Cl)cc1)c1ccc(OCCN(C)C)cc1,103%,44.6%,-32.4% (active),11%,16.5%,1.6% (active),27.9%
CCOc1cc(C2C(Cl)C(=O)N2n2cnnc2)ccc1O (stereo not given),93%,96.2%,97.2%,97.5%,,99.7%,99.1%
